# Screens (PubChem)
# The list is not random: actives were taken first. Their share in the collection is about 13%.
# USP28 block = inhibitors of human USP28 deubiquitinase. Q96RU2. hit rate 3% among 47,000. inhibition, % at 25 µM. purified USP28, Ub-rhodamine cleavage fluorescence, 30 min
# USP8 block = inhibitors of human USP8 deubiquitinase; P40818; purified USP8, Ub-rhodamine cleavage fluorescence, 30 min; inhibition, % at 20 µM; hit rate 4.2% among 47,000
# USP30 block = blocks human USP30 ubiquitin-rhodamine cleavage. purified USP30, Ub-rhodamine cleavage fluorescence. inhibition, % at 25 µM. hit rate 5.3% among 47,000
# USP17 inh = human USP17-like deubiquitinase inhibition; purified USP17, Ub-rhodamine cleavage fluorescence, 3 h; inhibition, % at 50 µM; hit rate 6.5% among 47,000; AID 1645855
# * marks the source's active call; other numbers are inactive results; . = not tested or not shown. Rule as the data show it: active = inhibition above about 30%; inactive = the rest.
SMILES,USP28 block,USP8 block,USP30 block,USP17 inh
Cc1n[nH]c(C)c1CC(=O)NCc1nnc(-c2nccc3ccccc23)o1,13,33*,34*,40*
O=C(CSc1ccc2nnc(CCNS(=O)(=O)c3ccccc3)n2n1)Nc1ccc(Br)cc1,6,2,24,32*
COc1ccc(C2CCCCCN2C(=O)Cn2ccccc2=O)cc1 (configuration not stated),5,67*,-8,.
O=c1[nH]c(C2CCN(S(=O)(=O)c3ccc(S(=O)(=O)NC4CCCCC4)cc3)CC2)nc2c1nnn2Cc1cccc(F)c1,6,-44,-72,-15
O=C(NCc1cc(-c2ccccc2F)on1)C1CC1,2,-7,-10,-12
Cn1c(Sc2ncnc3c2cnn3-c2ccccc2)nnc1-c1ccccc1,8,13,21,19
Cc1ccc(-n2c(=O)c3ccc(C(=O)NCc4ccco4)cc3n(CC(=O)NCCC3=CCCCC3)c2=O)cc1,-24,43*,-48,-4
COc1cccc(C(=O)Oc2ccc3c(C)c(C)c(=O)oc3c2)c1,10,10,13,49*
O=C([C@H]1C[C@@H]2CN(Cc3ccccc3F)C[C@H]1O2)N1CCOCC1,-13,-15,0,-3
CCn1c(SCc2nc(-c3ccccc3)no2)nnc1-c1ccc2c(c1)OCCO2,8,2,15,6
CC1=C(C)C(N(c2ccccc2)c2ccccc2)N(CCC(C)C)C1=O (configuration not stated),16,95*,16,76*
O=C(NCC(O)COc1ccc([N+](=O)[O-])cc1)Nc1ccccc1 (configuration not stated),9,-91,5,-16
COc1ccc(CNC(=O)CCc2nnc3n(Cc4ccccc4Cl)c(=O)c4ccccc4n23)cc1,36*,38*,40*,43*
O=c1[nH]c(=O)n(Cc2ccco2)c2c1CN(Cc1ccccc1)CN2,-1,1,-21,-7
CC(OC(=O)c1ccc(NS(=O)(=O)c2ccc3c(c2)OCCO3)cc1)C(=O)Nc1cccc2ccccc12 (configuration not stated),-1,2,-11,-2
O=C(Cn1c(=O)n(CC2CCC(C(=O)NCCc3ccccc3)CC2)c(=O)c2ccccc21)NCc1ccco1 (configuration not stated),-9,4,-49,-12
Cc1nc(-c2cccc(NC(=O)C3CC(=O)N(c4cccc(Cl)c4)C3)c2)no1 (configuration not stated),6,31*,24,21
COc1ccc2nc(N(Cc3ccncc3)C(=O)c3ccc(C)cc3)sc2c1,-18,22,-67,-37
COc1ccc(CCNC(=O)c2noc3c2CCc2sccc2-3)cc1OC,76*,17,-1,52*
COc1ccc(CCNC(=O)c2ccc(Cn3c(=O)c4ccccc4n(Cc4cc(=O)n5ccccc5n4)c3=O)cc2)cc1OC,29,1,50*,66*
Cn1nc(C(=O)N2CCOCC2)c2c1CN(Cc1ccccn1)CC2,17,-18,14,2
Cc1ccc(-c2ccc(N3CCOCC3)nn2)cc1S(=O)(=O)N1CCCC1,9,20,13,5
CCOC(=O)N1CCN(S(=O)(=O)c2ccc(C(=O)Nc3ccc(OCC)cc3)cc2)CC1,5,-3,28,3
Cc1ccc(OCCCn2c(CNC(=O)c3ccco3)nc3ccccc32)cc1,19,41*,25,17
N#Cc1ccccc1Cn1c(=O)n(Cc2ccc(C(=O)NC3CCCC3)cc2)c(=O)c2ccccc21,17,13,33*,16
CNC(=O)[C@@]12CCC3(CCN(C(=O)c4ccc(OC)cc4)CC3)[C@@H]1CN(C)C2,7,7,23,4
CCOc1ncccc1C(=O)Nc1nc2c(s1)CN(CC)CC2,-12,-13,-88,-7
Cc1ccc(NCc2cc3c(C(C)(C)C)nn(-c4ccc(Cl)cc4)c3[nH]c2=O)cc1C,-4,88*,3,43*
O=C(NCc1ccccc1)c1nc2n(n1)-c1ccccc1S(=O)(=O)N2,12,1,34*,3
O=C(Nc1cccc(Cl)c1)N1CCC(c2cc(-c3ccco3)n[nH]2)CC1,39*,80*,-79,64*
